The source of these data is PubChem BioAssay (Tox21).

Values joined by “and” are separate entries in the source; they are usually repeats but may differ in a detail not shown here. Equal values may be shown once. Results filed as inconclusive are left out. Where a call stands in place of a potency, no number is given. Active and inactive are the calls of the source. Calls come from the whole dose curve; as a rule, active = well fitted curve in the direction sought with a large enough effect in the repeat runs; inconclusive = weak or mixed curves; inactive = no such curve, though single readings can be large; an effect the other way counts as inactive or inconclusive.

The first experiment can be described thus: qHTS assay to identify small molecule antagonists of the retinoid acid receptor (RAR) signaling pathway - cell viability counter screen (AID 1159551). Note: nearly all actives have a fitted effect of over 35% in size. Note: potency is the fitted concentration of half-maximal effect. Conditions: C3RL4 cells viability, ATP luminescence (CellTiter-Glo), 6 h; series mostly up to 92.4 µM. The method in brief: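 Cytotoxicity counter screen in C3RL4 cells: 6 h compound exposure with 1 uM retinol (final), viability from cellular ATP by luminescence.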
A general note: Quantitative high-throughput screening tests each substance at several concentrations.
`[O]=[Zr]`: the Potency entry is “inactive”.
On the same count and under the same terms, in the case of `Oc1ccc(-c2ccccc2)c(Cl)c1` it was “inactive”; in that of `CC(C)N=C(N)/N=C(\N)Nc1ccc(Cl)cc1`, “inactive”.
For the compound `C=C1C(C)(C)[C@@]2(Cl)C(Cl)[C@]1(Cl)C(Cl)(Cl)C2(Cl)Cl` (some centres not stated), the Potency result is “inactive”.
Take `COC(=O)C1=C(C)NC(C)=C(C(=O)OCCCN2CCC(c3ccccc3)(c3ccccc3)CC2)C1c1cccc([N+](=O)[O-])c1` (configuration not stated): the Potency result is “inactive”.
On the same count and under the same terms, in the case of `Cc1cncc(C)c1` it was “inactive”; in that of `O=C1OC(=O)c2cccc3cccc1c23`, “inactive”.
For the compound `S=P(N1CC1)(N1CC1)N1CC1`, the Potency entry was “inactive”.
As to `COc1ccccc1OCCNCC(O)COc1cccc2[nH]c3ccccc3c12` (configuration not stated), the Potency entry is “inactive”.
With `CCc1cccc(CC)c1N(COC)C(=O)CS(=O)(=O)O`, the Potency result was “inactive”.
In the case of `CCCSS/C(CCO)=C(\C)N(C=O)Cc1cnc(C)nc1N`, the Potency result was “inactive”.
As to `CC(COC(=O)c1ccccc1)OC(=O)c1ccccc1` (configuration not stated), the Potency result was “inactive”.
On the same count and under the same terms, then `CSc1ccc2c(c1)N(CCC1CCCCN1C)c1ccccc1S2` (configuration not stated), with 60.9 µM (active).
In the case of `COc1cc(C(C)C)c2c(c1)S(=O)(=O)N(COc1cc(=O)n3cccc(OCCN4CCCCC4)c3n1)C2=O`, the activity change, negative = cytotoxicity is 5.72% [at 19 µM] (inactive).
With `CCCCCCCCCCCCN(CCO)CCO`, the Potency is 68.3 µM (active).
On the same count and under the same terms, in the case of `COc1cccc(O)c1` it was “inactive”; in that of `Cc1cc2c(C(C)C)c(O)c(O)c(C=O)c2c(O)c1-c1c(C)cc2c(C(C)C)c(O)c(O)c(C=O)c2c1O`, “inactive”.
Same read-out and setting: then `CCN(CC)CCNc1ccc(CO)c2sc3ccccc3c(=O)c12`, with “inactive”.
The same measure, in the same setting: then `CCCCCCCCCCc1ccccc1`, with “inactive”.
For the compound `Clc1nc2ccccc2s1`, the Potency result was “inactive”.
As to `Brc1ccccc1-c1ccccc1`, the Potency entry was “inactive”.
`C[C@H]1O[C@@H](O[C@H]2[C@@H](O)C[C@H](O[C@H]3[C@@H](O)C[C@H](O[C@H]4CC[C@@]5(C)[C@H](CC[C@@H]6[C@@H]5C[C@@H](O)[C@]5(C)[C@@H](C7=CC(=O)OC7)CC[C@]65O)C4)O[C@@H]3C)O[C@@H]2C)C[C@H](O)[C@@H]1O`: the Potency result is “inactive”.
Consider `Nc1cc(Cl)c([N+](=O)[O-])cc1O`, for which the Potency entry is “inactive”.
Take `Oc1c(Br)cc(Br)c2cccnc12`: the Potency result is “inactive”.
Still for that read-out and setting: then `CCNc1nc(NC(C)CC)nc(OC)n1` (configuration not stated), with “inactive”; and `CC(C)(C)CC(C)(C)c1ccccc1O`, with 54.8 µM (active).
As to `CC(C)(C)C1=CC(=O)C=C(C(C)(C)C)C1=O`, the Potency result was “inactive”.
As to `C=C(C)C(=O)OCCC[Si](Cl)(Cl)Cl`, the Potency entry was “inactive”.
The same measure, in the same setting: then `CCCCCCS`, with “inactive”; and `C=CC(=O)OCCC#N`, with “inactive”.
Same read-out and setting: in the case of `CC(C)=CCCC(C)O` (configuration not stated) it was “inactive”; in that of `CC[N+](CC)(CC)Cc1ccccc1`, “inactive”.
With `C/C=C/C(=O)C1=C(C)CCCC1(C)C`, the Potency entry was “inactive”.
As for `CC(C)(C)c1cc(/C=C2\SC(=N)NC2=O)cc(C(C)(C)C)c1O`, the Potency result is “inactive”.
Same read-out and setting: then `CC(C)(c1cc(Br)c(OCCO)c(Br)c1)c1cc(Br)c(OCCO)c(Br)c1`, with “inactive”.
As for `CO[Si](CCCNCCNCCN)(OC)OC`, the Potency entry is “inactive”.

The next experiment is described as follows: qHTS assay to identify small molecule antagonists of the retinoic acid receptor (RAR) signaling pathway (AID 1159552; note: nearly all actives have a fitted effect of over 50% in size; note: potency is the fitted concentration of half-maximal effect). Conditions: C3RL4 RARE luciferase reporter, retinol-stimulated, 6 h; series mostly up to 92.4 µM. The method in brief: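 Using a RARE-driven luciferase construct in C3RL4 cells, retinol at 1 uM final provided the agonist stimulus while compounds were co-applied. After 6 hours at 37 C, luminescence was recorded to flag inhibitors of retinol signaling.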
For `Oc1ccc(-c2ccccc2)c(Cl)c1`, the Potency entry is “inactive”.
Regarding `Cc1cncc(C)c1`, the Potency entry is “inactive”.
The same measure, in the same setting: in the case of `CCc1cccc(CC)c1N(COC)C(=O)CS(=O)(=O)O` it was “inactive”.
Still for that read-out and setting: then `CCCSS/C(CCO)=C(\C)N(C=O)Cc1cnc(C)nc1N`, with 29.8 µM (active); and `CSc1ccc2c(c1)N(CCC1CCCCN1C)c1ccccc1S2` (configuration not stated), with 24.2 µM (active) and 29.8 µM (active).
Same read-out and setting: in the case of `CCCCCCCCCCCCN(CCO)CCO` it was 54.3 µM (active); in that of `COc1cccc(O)c1`, “inactive”.
Regarding `CCCCCCCCCCc1ccccc1`, the Potency entry is “inactive”.
Consider `Clc1nc2ccccc2s1`, for which the Potency entry is “inactive”.
`CCNc1nc(NC(C)CC)nc(OC)n1` (configuration not stated): the Potency entry is “inactive”.
Same read-out and setting: then `CC(C)(C)CC(C)(C)c1ccccc1O`, with 27.4 µM (active); and `CCCCCCS`, with “inactive”; and `CC(C)=CCCC(C)O` (configuration not stated), with “inactive”.
On the same count and under the same terms, in the case of `CC[N+](CC)(CC)Cc1ccccc1` it was “inactive”; in that of `C/C=C/C(=O)C1=C(C)CCCC1(C)C`, “inactive”.
On the same count and under the same terms, then `CO[Si](CCCNCCNCCN)(OC)OC`, with “inactive”.

The nature of a further experiment: qHTS assay to identify small molecule agonists of the retinoic acid receptor (RAR) signaling pathway (AID 1159553). As to conditions: C3RL4 RARE luciferase reporter, agonist, 6 h; series mostly up to 73.3 µM. In outline: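 Agonist activity was scored in C3RL4 cells bearing a retinoic acid response element luciferase construct. Cells were treated with compounds for 6 hr at 37 C, and luciferase signal was measured as luminescence.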
With `[O]=[Zr]`, the Potency entry is “inactive”.
For `CC(C)N=C(N)/N=C(\N)Nc1ccc(Cl)cc1`, the Potency entry was “inactive”.
On to `C=C1C(C)(C)[C@@]2(Cl)C(Cl)[C@]1(Cl)C(Cl)(Cl)C2(Cl)Cl` (some centres not stated), for which the Potency entry is “inactive”.
The same measure, in the same setting: in the case of `COC(=O)C1=C(C)NC(C)=C(C(=O)OCCCN2CCC(c3ccccc3)(c3ccccc3)CC2)C1c1cccc([N+](=O)[O-])c1` (configuration not stated) it was “inactive”; in that of `O=C1OC(=O)c2cccc3cccc1c23`, “inactive”; in that of `S=P(N1CC1)(N1CC1)N1CC1`, “inactive”.
Same read-out and setting: then `COc1ccccc1OCCNCC(O)COc1cccc2[nH]c3ccccc3c12` (configuration not stated), with “inactive”; and `CC(COC(=O)c1ccccc1)OC(=O)c1ccccc1` (configuration not stated), with “inactive”.
Consider `COc1cc(C(C)C)c2c(c1)S(=O)(=O)N(COc1cc(=O)n3cccc(OCCN4CCCCC4)c3n1)C2=O`, for which the Potency result is “inactive”.
Same read-out and setting: in the case of `Cc1cc2c(C(C)C)c(O)c(O)c(C=O)c2c(O)c1-c1c(C)cc2c(C(C)C)c(O)c(O)c(C=O)c2c1O` it was “inactive”; in that of `CCN(CC)CCNc1ccc(CO)c2sc3ccccc3c(=O)c12`, “inactive”; in that of `Brc1ccccc1-c1ccccc1`, “inactive”.
Still for that read-out and setting: then `C[C@H]1O[C@@H](O[C@H]2[C@@H](O)C[C@H](O[C@H]3[C@@H](O)C[C@H](O[C@H]4CC[C@@]5(C)[C@H](CC[C@@H]6[C@@H]5C[C@@H](O)[C@]5(C)[C@@H](C7=CC(=O)OC7)CC[C@]65O)C4)O[C@@H]3C)O[C@@H]2C)C[C@H](O)[C@@H]1O`, with “inactive”.
Still for that read-out and setting: in the case of `Nc1cc(Cl)c([N+](=O)[O-])cc1O` it was “inactive”.
As to `Oc1c(Br)cc(Br)c2cccnc12`, the Potency entry is “inactive”.
Same read-out and setting: in the case of `CC(C)(C)C1=CC(=O)C=C(C(C)(C)C)C1=O` it was “inactive”.
As to `C=C(C)C(=O)OCCC[Si](Cl)(Cl)Cl`, the Potency entry is “inactive”.
The same measure, in the same setting: in the case of `C=CC(=O)OCCC#N` it was “inactive”; in that of `CC(C)(C)c1cc(/C=C2\SC(=N)NC2=O)cc(C(C)(C)C)c1O`, “inactive”; in that of `CC(C)(c1cc(Br)c(OCCO)c(Br)c1)c1cc(Br)c(OCCO)c(Br)c1`, “inactive”.
